BAZ2B inh = BAZ2B (human) inhibition; AlphaScreen BAZ2B-H3K14Ac peptide displacement; AID 504333; Potency, µM (doses to about 114 µM), without a hit: at the top dose activity change, negative = inhibition, most hits filed as inhibitors; Q9UIF8; hit rate 4.4% among 360,000; note: % is set by controls: 0 for no effect and ±100 for the full control effect; nearly all actives have a fitted effect of over 60% in size
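Inhibition is scored as reduced AlphaScreen emission. The BAZ2B/b-H3(5-23)K14Ac complex (50 nM each) in PBS pH 7.4, 0.01% Tween-20 meets compound (up to 110 uM) for 30 min at RT before bead addition.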
HP1b chromo inh = blocks HP1-beta chromodomain binding to methylated histone tails. P83916. AlphaScreen HP1-beta / biotin-H3K9me3 peptide binding. Potency, µM (series often up to 114 µM), inactives show top-dose activity change, negative = inhibition, hits mostly inhibitors. hit rate 0.56% among 390,000; note: nearly all actives have a fitted effect of over 70% in size
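HP1-beta protein (50 nM final) preincubated 30 min at room temperature with biotinylated H3(1-18)K9me3 peptide (50 nM) in PBS pH 7.4, 0.01% Tween-20, then compound added for 30 min. AlphaScreen streptavidin donor/nickel chelate acceptor beads (10 ug/mL final), 30 min dark, luminescence read.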
Sfp PPTase inh = Sfp phosphopantetheinyl transferase inhibition. Potency, µM, without a hit: largest response in the series, negative = inhibition, hits mostly inhibitors. hit rate 3.5% among 310,000. AID 1490. Biochemical Sfp PPTase activity, qHTS. Q9F4F7;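 note: the enzyme is Sfp with the accession as filed and its product quenches rhodamine fluorescence; 0% = enzyme reaction without inhibitor and -100% = no enzyme wells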
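Sfp 15 nM + cpd, 15 min RT; start w/ rhodamine-CoA 5 uM, BHQ-2-YbbR 12.5 uM (final); 50 mM Hepes pH 7.6, 10 mM MgCl2, 0.01% NP-40, 0.01% BSA; read 525/598 nm at 0 and 30 min.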
G9a block = inhibitors of human histone lysine methyltransferase G9a | Q96KQ7 | G9a H3K9 monomethylation, AlphaScreen, 2 h | Potency, µM (doses to about 102 µM), without a hit: at the highest dose activity, negative = inhibition, usual class: inhibitors | hit rate 8.8% among 350,000 | AID 504332; note: % is set by controls: 0 for no effect and ±100 for the full control effect; nearly all actives have a fitted effect of over 75% in size
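G9a (20 nM) was preincubated 15 min with compound, then reacted 2 h at room temperature with 500 nM biotin-H3K9 peptide and 20 µM SAM. Monomethyl-H3K9 detected by AlphaScreen using anti-H3K9me1 antibody.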
JMJD2A Tudor inh = inhibitors of human JMJD2A Tudor domain. O75164. AlphaScreen JMJD2A-Tudor / H3K4me3 peptide binding. Potency, µM (series often up to 114 µM), for inactives: at the top dose activity change, negative = inhibition, most hits filed as inhibitors. hit rate 4.4% among 390,000; note: % is set by controls: 0 for no effect and ±100 for the full control effect; nearly all actives have a fitted effect of over 50% in size
Target sequence (O75164 whole entry, looked up, the tested form may be a part): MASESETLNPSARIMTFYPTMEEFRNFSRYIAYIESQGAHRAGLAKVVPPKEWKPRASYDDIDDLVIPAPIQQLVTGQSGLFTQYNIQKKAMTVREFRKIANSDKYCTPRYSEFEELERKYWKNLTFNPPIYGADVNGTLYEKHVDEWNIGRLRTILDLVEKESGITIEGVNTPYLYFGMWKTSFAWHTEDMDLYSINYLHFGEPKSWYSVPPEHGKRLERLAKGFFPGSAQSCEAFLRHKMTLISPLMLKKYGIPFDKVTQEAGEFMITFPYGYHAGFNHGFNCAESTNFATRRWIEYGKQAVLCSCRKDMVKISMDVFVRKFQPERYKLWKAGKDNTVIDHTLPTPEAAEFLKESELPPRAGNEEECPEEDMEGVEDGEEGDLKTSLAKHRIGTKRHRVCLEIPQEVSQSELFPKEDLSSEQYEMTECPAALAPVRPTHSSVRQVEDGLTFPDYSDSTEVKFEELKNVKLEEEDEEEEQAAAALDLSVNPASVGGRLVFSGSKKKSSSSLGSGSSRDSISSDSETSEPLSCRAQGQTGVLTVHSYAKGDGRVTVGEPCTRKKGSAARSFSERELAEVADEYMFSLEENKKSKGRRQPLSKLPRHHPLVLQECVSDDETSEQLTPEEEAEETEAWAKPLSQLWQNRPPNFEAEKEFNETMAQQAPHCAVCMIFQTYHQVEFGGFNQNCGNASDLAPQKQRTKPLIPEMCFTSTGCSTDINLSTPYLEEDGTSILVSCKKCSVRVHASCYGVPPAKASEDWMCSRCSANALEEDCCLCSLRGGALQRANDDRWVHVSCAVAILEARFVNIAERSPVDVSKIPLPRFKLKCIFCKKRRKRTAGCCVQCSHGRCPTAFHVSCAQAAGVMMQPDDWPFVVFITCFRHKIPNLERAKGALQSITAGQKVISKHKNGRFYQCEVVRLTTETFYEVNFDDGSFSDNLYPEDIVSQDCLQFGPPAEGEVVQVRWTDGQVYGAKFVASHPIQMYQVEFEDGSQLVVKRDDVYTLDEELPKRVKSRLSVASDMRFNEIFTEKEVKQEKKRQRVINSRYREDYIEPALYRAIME
Numbers without * were called inactive; ? = inconclusive; nt = no result given; ! = a repeat was not active; [ ] = dose if it differs, or a comment. Shown are actives, neighbours in structure and some others; about 12% of the full set was active somewhere. Calls come from the whole dose curve; as a rule, active = well fitted curve in the direction sought with a large enough effect; inconclusive = small, poorly fitted or top-dose-only effect, or another doubt; inactive = no such curve, though single readings can be large; an effect the other way counts as inactive or inconclusive. Potency is the fitted concentration of half-maximal effect.

SMILES	BAZ2B inh	HP1b chromo inh	Sfp PPTase inh	G9a block	JMJD2A Tudor inh
Cc1ccc2nc(SCC(=O)Nc3ccc4[nH]c(=O)[nH]c4c3)[nH]c2c1	-22.4%	3.6%	nt	7.94µM*	-25.3%
CCc1cccc(C)c1Nc1c(-c2cccc(O)c2)nc2cnccn12	5.5%	65.4%	nt	26.5%[59 µM]	9.9%
CCOC(=O)c1cc(S(=O)(=O)Nc2ccc(OC)c(Cl)c2)[nH]n1	56.2µM*	11.8%[57 µM]	nt	8.91µM*	-33.9%
COc1ccc(NC(=S)NCc2ccccc2)c(OC)c1	-23.6%	20.5%	25.1%	9.4%	-11.6%
COc1ccc(Cl)cc1NC(=O)Cn1ccn(-c2cc(C)cc(C)c2)c(=O)c1=O	-38.9%	10.5%	nt	-2.9%[59 µM]	-12.2%
CCOC(=O)N1CCN(C(=O)c2ccc(NS(=O)(=O)c3ccc4[nH]c(=O)[nH]c4c3)cc2)CC1	6.9%	29.3%	nt	-18.8%	-9.0%
O=C(O)CCn1cnc2onc(-c3ccccc3Cl)c2c1=O	50.1µM*	?	nt	?	50.1µM*
CC1CCC(C(=O)O)NC1c1ccc(C#CCN(C)C)cc1 (stereo not drawn)	nt	nt	12.0%	nt	nt
O=C(NCCN1CCOCC1)c1c(O)nc2sccn2c1=O	-28.4%	3.6%	nt	?	31.6µM*
CC(C)c1ccc(NC(=S)Nc2ccc3[nH]c(=O)[nH]c3c2)cc1	-19.8%	-4.8%	?	-42.0%	-22.4%
COc1ccccc1CN1CC[C@@]2(CCCN(S(C)(=O)=O)C2)C1	nt	nt	8.1%	13.3%[12.7 µM]	nt
COc1cc(/C=C/C(=O)O[C@H]2[C@H](O[C@@H]3O[C@@H](C)[C@H](O)[C@@H](O)[C@H]3O)[C@@H](O)[C@H](OCCc3ccc(O)c(OC)c3)O[C@@H]2CO)ccc1O	nt	16.2%	nt	nt	-14.6%
CN1CCN(C(=O)C23CC4CC(C)(CC(C)(C4)C2)C3)CC1	-10.9%	48.4%	13.7%	56.2µM*	-3.0%
CCOC(=O)C1CCCCN1Cc1ccc(F)cc1 (stereo not drawn)	50.1µM*	?	-27.8%	10µM*	4.47µM*
CSc1ccc(-c2nc3cccc(C)n3c2Nc2ccc3c(c2)OCO3)cc1	nt	?	nt	5.62µM*	28.2µM*
COc1ccc(N2CCN(c3ncnc4c3cnn4-c3ccc(C)cc3C)CC2)cc1	8.1%	4.3%	0.9%	-6.1%[12.7 µM]	-23.3%
CC(=O)N1CCN(C(=O)CCCNC(=O)c2ccc(Cl)cc2)CC1	nt	46.2%	nt	nt	-4.5%
CC(=O)Nc1ccc(-c2sc(Nc3cccc4ccccc34)n[n+]2-c2ccccc2)cc1	?	22.9%	-23.8%	44.7µM*	-33.1%
O=C(c1ccc(-c2ccccc2Cl)o1)N1CCC1	1.8%	13.2%	nt	?	-11.5%
Cc1nc2ccn(Cc3ccco3)c(=O)c2cc1C(=O)Nc1ccc(F)cc1	-16.2%	22.5%	nt	-0.1%[59 µM]	-11.7%
O=C(Cc1nnc(CNC(=O)c2ccccc2)o1)Nc1cc(C(F)(F)F)ccc1Cl	nt	nt	nt	nt	-8.2%
CN(C(=S)Nc1ccc(Oc2ccccc2)cc1)c1ccc(O)cc1	?	17.8µM*	7.94µM*	1.26µM*	56.2µM*
CCOC(=O)C1CCCN(C(=O)c2ccc(CS(=O)(=O)c3ccc(C)cc3)o2)C1 (stereo not drawn)	?	20.1%	-3.4%	50.1µM*	?
CN(CCOc1ccc(Cl)cc1)C(=O)c1cc([N+](=O)[O-])ccc1N1CCOCC1	-5.2%	-6.1%	nt	?	-20.0%
Cc1ccc(Nc2c(-c3ccccn3)nc3ccc(Br)cn23)cc1	-32.6%	34.4%	nt	16.8%[59 µM]	?
SMILES	BAZ2B inh	HP1b chromo inh	Sfp PPTase inh	G9a block	JMJD2A Tudor inh
CN(C(=O)c1ccno1)c1nnc(-c2cnccn2)s1	1.4%	45.7%	50.1µM*	-46.8%	-31.0%
Cc1cc(NO)nc(-c2ccc(Br)cc2)n1	nt	?	?	?	20µM*
Cc1c(C(=O)OCCOC(C)C)[nH]c2c1C(=O)CC(c1ccco1)C2 (stereo not drawn)	50.1µM*	-16.1%	?	44.7µM*	?
CCN(CC)CCNC(=O)c1cc2c(-c3cccc(OC)c3)nn(C)c2s1	-0.9%	-4.2%	0.2%	79.4µM*!	-5.5%
Cc1nc2c(-c3ccccc3)c(C)nn2c(C)c1CCC(=O)Nc1ccccc1F	-2.4%	19.9%	nt	12.3%[59 µM]	7.4%
Nc1nccs1	nt	nt	-7.2%	3.7%[2.33 µM]	nt
COCCn1nnnc1C(c1cc2ccc(OC)cc2[nH]c1=O)N1CCN(C2CCCCC2)CC1 (stereo not drawn)	-26.1%	5.3%	-6.0%	8.5%[59 µM]	-15.1%
O=C(O)CCn1c(-c2ccccn2)nc2ccccc21	-6.5%	-15.6%	-20.9%	nt	22.4µM*
Cc1ccc(-c2nnn(CC(=O)Nc3nnc(C(C)C)s3)n2)cc1	0.3%	0.3%	-3.0%	-3.2%	56.2µM*
C=CC[C@@H]1C=C[C@H](O/N=C(\C)CCN2CCc3nc(-c4ccccc4)c(-c4ccccc4)cc3C2)[C@H](CO)O1	nt	nt	14.7%	nt	nt
FC(F)(F)c1ccc2c(c1)ncc1c(-c3ccccc3)nn(-c3ccccc3)c12	nt	21.6%	nt	15.0%[59 µM]	-1.3%
Cc1cccc(OCc2nnc(SCC(=O)N3CCCCC3)o2)c1	5.3%	27.0%	3.5%	24.3%	5.8%
CS(=O)(=O)N(Cc1cccc(CN(C(C(=O)O)c2ccccc2)S(C)(=O)=O)c1)C(C(=O)O)c1ccccc1 (stereo not drawn)	?	36.4%	?	31.6µM*	-30.7%
O=C(CN1CCCCC1)NN(Cc1ccccc1)c1ccccc1	50.1µM*	?	-9.7%	15.8µM*	-2.3%[11.4 µM]
Cc1cccc(CNc2ncnc3ccc(-c4ccccc4C#N)cc23)c1	nt	nt	15.3%	nt	nt
O=C(c1cnn2c1NC(c1ccc(Br)cc1)CC2C(F)(F)F)N1CCN(C23CC4CC(CC(C4)C2)C3)CC1 (stereo not drawn)	-29.6%	10.1%	11.5%	28.2µM*	-19.4%
CCc1nnc(NC(=O)c2cccc(S(=O)(=O)N3CC(c4ccccc4)CC3=O)c2)s1 (stereo not drawn)	10.8%	43.8%	23.0%	-0.6%	-11.3%
Cc1nn(-c2ccccc2)c(C)c1NC(=O)COC(=O)c1ccccc1OC(F)F	-13.9%	34.0%	14.2%	-17.0%	-10.3%
S=c1[nH]nc(C2CCCCC2)o1	-13.3%	-2.9%	-28.3%	28.2µM*	20µM*
Cc1cc(-c2cccnc2)c(C#N)c(SCc2cccc(F)c2)n1	4.2%	38.8%	79.4µM*	39.8µM*	-14.7%
O=c1oc2c3c4c(cc2s1)CCCN4CCC3	56.2µM*	?	17.8µM*	7.94µM*	17.8µM*
Cc1cnc(C(=O)OCc2nc3ccccc3o2)cn1	nt	20.1%	nt	nt	-4.5%
COc1ccc(S(=O)(=O)Nc2c(O)ccc3ccccc23)cc1OC	nt	70.8µM*	nt	nt	79.4µM*
COc1ccc(C(CCN2CCOCC2)c2c(OC)cc(OC)c3c(C)cc(=O)oc23)cc1 (stereo not drawn)	-13.3%	16.7%	10.0%	3.6%[59 µM]	-16.2%

Screening data: PubChem, National Center for Advancing Translational Sciences (NCATS)
